# Data as given in PubChem BioAssay (Tox21).
# Records with an inconclusive call do not appear. A number with no mark means an inactive call. Calls follow the shape of the dose curve; as a rule, active = well fitted cell-killing curve with a large enough effect in the repeat runs; inconclusive = weak or mixed curves, or effect the other way; inactive = flat fitted curve, though single readings scatter.
# Experiment: qHTS assay to identify small molecule antagonists of the estrogen related receptor signaling pathway with the pleiotropic PPARgamma coactivator (PGC) cell viability counter screen (AID 1224822;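 also: viability read after 17.5 h compound exposure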)
# Details: ERR/PGC reporter cell line viability counter screen; series mostly up to 46.1 µM; viability change, negative = cytotoxic: at the top concentration
# From the text: National Center for Advancing Translational Sciences [NCATS]
# NIH Chemical Genomics Center [NCGC]
# U.S. Environmental Protection Agency [EPA]
# National Institutes of Environmental Health Sciences [NIEHS]
# National Toxicology Program [NTP]
# U.S. Food and Drug Administration [FDA]
# Estrogen related receptors (ERRs), the first orphan nuclear receptors discovered, play an important role in the control of cellular energy metabolism. ERRs are required for high-energy production in response to the environmental challenges. The pleiotropic PPARgamma coactivator (PGC) is a major partner of ERR and a key regulator in energy homeostasis. Together they have been implicated in the etiology of metabolic disorders such as Type 2 diabetes and metabolic syndrome. ERR-alpha was also identified as an adverse marker for breast cancer progression; ERR-alpha-positive tumors have a poor prognosis. To screen and to identify environmental compounds that perturb the ERR and PGC/ERR signaling pathways could provide valuable information for potential therapeutic or preventive measures in the treatment of metabolic disease. To differentiate true PGC/ERR antagonists or agonist from cytotoxic substances, the assay is multiplexed with cell viability assay.
# Tox21 Assay Protocol Summary:
# The PGC/ERR cells were dispensed at 2,000 cells/5 ul/well in 1536-well white plates using a Multidrop dispenser. After the assay plates were incubated at a 37 C/5% CO2 incubator for 6 hours, 23 nL of compounds dissolved in DMSO, positive and negative controls or DMSO only was transferred to the assay plate by a pin tool. The plates were incubated at 37 C for 17.5 hours. 1 ul/well of CellTiter-Fluor reagent was added into the assay plates using a Flying Reagent Dispenser. After 30 min incubation at 37 C/5% CO2, the fluorescence intensity in the plates was measured using a ViewLux plate reader.
# % is scaled to controls: 0 for no effect and ±100 for the full control effect.
row,Compound,"viability change, negative = cytotoxic"
1,CC(=O)c1ccc(S(=O)(=O)NC(=O)NC2CCCCC2)cc1,9.2%
2,O=c1c(-c2ccc(O)cc2)coc2cc(O)cc(O)c12,-10.7%
3,N[C@@H](Cc1c[nH]c2ccc(O)cc12)C(=O)O,6.32%
4,COc1ccccc1O,4.92% [at 92.2 µM]
5,CC(C)Cc1ccc(C(C)C(=O)O)cc1 (stereo not drawn),9.36%
6,O=C(O)Cc1cccc2ccccc12,-3.67% [at 92.2 µM]
7,CCN(CC)CCOC(=O)c1ccc(N)cc1,3.45%
8,NC(=O)OCC(COC(N)=O)c1ccccc1,3.15%
9,Cn1cnc2c1c(=O)[nH]c(=O)n2C,3.1%
10,C[C@]12C[C@H](O)[C@H]3[C@@H](CCC4=CC(=O)CC[C@@]43C)[C@@H]1CC[C@@H]2C(=O)CO,6.74%
11,CC1=C(/C=C/C(C)=C/C=C/C(C)=C/C(=O)O)C(C)(C)CCC1,-5.44%
12,C[C@]12CC[C@@H]3c4ccc(O)cc4CC[C@H]3[C@@H]1CCC2=O,7%
13,N[C@@H](Cc1c[nH]c2ccccc12)C(=O)O,16.9%
14,NC(=O)N/N=C/c1ccc([N+](=O)[O-])o1,-5.73% [at 92.2 µM]
15,CC(C)(C)NCC(O)c1ccc(O)c(CO)c1 (stereo not drawn),-1.57%
16,NC(=O)NO,9.1%
17,CN/C(=C\[N+](=O)[O-])NCCSCc1ccc(CN(C)C)o1,3.17%
18,CCOC(=O)C(C)(C)Oc1ccc(Cl)cc1,8.64%
19,CC(=O)Oc1ccccc1C(=O)O,11.8%
20,Cc1cnc(NC(=O)C2=C(O)c3ccccc3S(=O)(=O)N2C)s1,-4.85%
21,COc1cc2c(c(OC)c1OC)-c1ccc(OC)c(=O)cc1[C@@H](NC(C)=O)CC2,-10.3%
22,NC(=O)N1c2ccccc2C=Cc2ccccc21,7.83%
23,C[C@]12CC[C@@H]3c4ccc(O)cc4C[C@@H](CCCCCCCCCS(=O)CCCC(F)(F)C(F)(F)F)[C@H]3[C@@H]1CC[C@@H]2O (stereo partly drawn),-5.89%
